# The list is not random: actives were taken first. Their share in the collection is about 2.2%.
# hiPSC survival: enhancers of single-cell hiPSC survival, primary screen, ATPlite luminescence; survival enhancement, % at 20 µM; 360,000 tested, 0.044% active; 100% = ROCK inhibitor wells, 0% = DMSO; in the data active = survival enhancement above about 18%;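 note: cells exposed to compounds for 16 hours before the ATP read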
# HIF-2a inh: HIF-2a reporter inhibitors, primary screen, luminescence, 786-0 RCC cells; 786-0 RCC cells HIF-2a reporter, luciferase luminescence, overnight; inhibition, % at 18.8 µM; 360,000 tested, 0.72% active;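 active = inhibition of the luminescence signal of 40% or more relative to plate controls, in a single-dose primary screen at 18.75 µM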
# CF NFkB block: inhibitors of PAF-induced NF-kB signaling, primary screen, cell-based, GFP fluorescence, uHTS; 360,000 tested, 0.86% active; inhibition, % at 5 µM; KKLEB NF-kB-GFP reporter, GFP fluorescence overnight;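 active = at least 50% inhibition at 5 µM, scaled per plate between neutral and stimulator controls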;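 note: PAF is a Pseudomonas aeruginosa culture filtrate used as stimulus; plate controls were PAF-stimulated DMSO wells for no effect and unstimulated DMSO wells for full effect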
# PPC-1+TRAIL kill: compounds killing PPC-1 cancer cells with TRAIL present, primary screen, TRAIL potentiator project, ATPLite luminescence, uHTS | AID 1443, 2008 | cell killing (% activity), % at 4 µM or 5 µM | PPC-1 cells + TRAIL, ATPLite viability luminescence | 220,000 tested, 0.41% active;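 active = cell killing above 50% in the first pass at 4 µM, then a duplicate retest at 5 µM averaging 50% or more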;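 note: plate controls were cells with TRAIL plus DMSO for no effect and medium-only wells lacking cells for full effect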
# TRAIL sens C8: viability loss with TRAIL in NB7+C8 cells, primary screen, TRAIL sensitizer project, cell-based, ATPlite luminescence; inhibition (viability loss, TRAIL sensitization), % at 10 µM; 360,000 tested, 1% active;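 active = compounds causing at least 50% loss of cell viability in the single-dose screen, relative to plate controls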
# KKLEB tox: cytotoxicity in KKLEB CF airway cells, primary screen, cytotoxicity control for CF NF-kB inhibitor project, cell-based, uHTS, fluorescence assay plates. activity change (cytotoxicity), % at 5 µM. KKLEB CF airway cells viability, ATPlite luminescence, overnight; active compounds read low; cells stimulated with P. aeruginosa culture filtrate. 360,000 tested, 0.36% active;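 active = corrected activity change at or below -50% at 5 µM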
# Mdm2 MdmX conf: retested Mdm2-MdmX interaction blockers, confirmation, cell-based, luminescence, single concentration, set 2 | AID 504601, 2011 | SaOS-2 split-luciferase Mdm2/MdmX complementation | inhibition, % at 8 µM | shares compounds with HIF-2a inh | 740 tested, 99% active;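 active = mean inhibition of the luminescence signal across two replicates at or above 26 percent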
# Target sequence (O15151 whole entry, looked up): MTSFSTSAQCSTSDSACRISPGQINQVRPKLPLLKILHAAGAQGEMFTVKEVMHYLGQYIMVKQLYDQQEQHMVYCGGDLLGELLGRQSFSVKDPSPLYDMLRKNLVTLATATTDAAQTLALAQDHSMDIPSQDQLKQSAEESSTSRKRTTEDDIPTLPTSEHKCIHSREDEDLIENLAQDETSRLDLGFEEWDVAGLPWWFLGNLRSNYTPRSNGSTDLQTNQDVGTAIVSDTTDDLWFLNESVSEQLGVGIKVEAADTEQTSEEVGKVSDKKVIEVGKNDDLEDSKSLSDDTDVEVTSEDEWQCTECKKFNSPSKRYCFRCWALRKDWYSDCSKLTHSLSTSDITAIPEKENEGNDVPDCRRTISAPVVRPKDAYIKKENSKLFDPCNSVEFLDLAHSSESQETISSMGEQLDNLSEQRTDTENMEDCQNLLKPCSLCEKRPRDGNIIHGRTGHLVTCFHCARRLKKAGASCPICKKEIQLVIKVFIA
# Target sequence (Q00987 whole entry, looked up): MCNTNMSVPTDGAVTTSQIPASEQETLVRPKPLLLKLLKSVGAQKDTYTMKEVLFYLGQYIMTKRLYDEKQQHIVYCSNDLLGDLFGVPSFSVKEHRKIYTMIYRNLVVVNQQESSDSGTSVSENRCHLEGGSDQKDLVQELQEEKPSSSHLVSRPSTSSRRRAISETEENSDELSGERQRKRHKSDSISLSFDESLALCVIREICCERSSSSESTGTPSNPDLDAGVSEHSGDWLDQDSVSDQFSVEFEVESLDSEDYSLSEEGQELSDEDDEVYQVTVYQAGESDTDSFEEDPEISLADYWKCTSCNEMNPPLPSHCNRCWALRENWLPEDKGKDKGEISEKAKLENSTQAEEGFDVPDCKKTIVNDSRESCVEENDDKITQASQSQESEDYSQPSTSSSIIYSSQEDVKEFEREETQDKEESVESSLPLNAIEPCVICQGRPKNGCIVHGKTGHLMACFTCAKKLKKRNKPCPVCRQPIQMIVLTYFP
# HIF-2a inh conf: HIF-2a reporter inhibitor retest, confirmation, luminescence, 786-0 RCC cells; shares compounds with HIF-2a inh; 1,800 tested, 56% active; inhibition, % at 18.8 µM; HIF-2a luciferase reporter luminescence, overnight; AID 651580, 2012;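 active = mean inhibition across four replicates of at least 40 percent at the single tested concentration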
# HIF-1a cs: HIF-1a luciferase reporter signal reduction – MiaPaCa-2 cells, single concentration, counter-screen for HIF-2a inhibitor project, confirmation | shares compounds with HIF-2a inh | MiaPaCa-2 HIF-1a luciferase reporter, desferoxamine, overnight | inhibition, % at 18.8 µM | 1,800 tested, 72% active | AID 651589, 2012;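 active = mean inhibition of the reporter signal across four replicates at the single tested dose of 50% or more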
# Numbers without * were called inactive; x = no result shown.
SMILES,hiPSC survival,HIF-2a inh,CF NFkB block,PPC-1+TRAIL kill,TRAIL sens C8,KKLEB tox,HIF-2a inh conf,HIF-1a cs,others
COc1cc(OC)c(NS(=O)(=O)c2ccc(Cl)c(C(=O)OC(C)C(=O)N3CCCC3)c2)cc1Cl (configuration not stated),-1,6,2,-19,26,-1,x,x,
CCCCn1c(N)c(-c2nc3ccccc3s2)c2c([N+](=O)[O-])nn(C)c(=O)c21,-3,-25,49,-18,29,-33,x,x,
Cc1cccc(C(=O)Nc2ccc(NC(=O)c3cccc(C)c3)cc2)c1,-1,9,-7,x,25,1,x,x,
CC(=O)Nc1ccc(C(=O)OCC(=O)N(c2ccccc2)C2CCS(=O)(=O)C2)cc1 (configuration not stated),0,12,1,x,21,6,x,x,
NC(N)=N/N=C/c1cc([N+](=O)[O-])ccc1O,-1,-9,6,-2,-2,-14,x,x,
COCCn1c(C)cc(C(=O)COc2ccc(C)nc2[N+](=O)[O-])c1C,-3,75*,-19,10,0,5,77*,85*,
COc1cccc(OCc2nc3ncc(Br)cc3[nH]2)c1,0,-110,15,1,38,-32,x,x,
COc1ccc(CN2CCN(C3CCC3)CC2CCO)c(F)c1 (configuration not stated),-1,14,-8,x,4,10,x,x,
Cc1[nH]n(-c2ccccc2)c(=O)c1N=Nc1c(O)cc(S(=O)(=O)N(C)C)c2ccccc12,0,-13,5,x,58*,-8,x,x,Mdm2 MdmX conf=89*
COc1ccc(C2CCCN2CC(O)COc2ccccc2C(C)C)cc1 (configuration not stated),0,12,6,x,16,-6,x,x,
Cc1ccc(C2=[N+]([O-])C3(CCCCC3=O)N(O)C2(C)C)cc1 (configuration not stated),-2,44*,7,12,-14,-11,21,15,
CNc1ccc(/C=C2\COc3ccccc3C2=O)cc1[N+](=O)[O-],-5,-163,35,20,6,-25,x,x,
O=C(c1cc(-c2ccc(O)cc2)on1)N1CCCCCC1,0,-240,-14,x,10,5,x,x,
C(=Cc1cnc2ccccc2n1)c1ccc2c(c1)OCO2,-3,59*,-31,x,86*,-65*,92*,99*,
Cn1c(COc2ccccc2)nnc1SCC(=O)NCc1ccccc1,0,30,11,10,-4,-7,x,x,
Cc1ccc(CNS(=O)(=O)c2ccc3c(c2)n(C)c(=O)n3C)cc1,0,16,5,x,9,-8,x,x,
CC[C@@H](C)[C@H](CNC)NC[C@@H](Cc1cccc2ccccc12)NCCc1cccc(C(F)(F)F)c1,-4,15,29,x,96*,-48,x,x,Mdm2 MdmX conf=103*
CN=C1NC(C)(C)C2CCC(C)(CC2)S1,-1,9,-6,x,6,15,x,x,
COc1ccc(Br)cc1/C=N/NC(=O)c1ccc(COc2ccc3c(c2)CCC3)o1,0,-26,14,-1,-5,-13,x,x,
COc1ccc2cc(CNCCOCCOCCNCc3ccc4cc(OC)ccc4c3)ccc2c1,-3,88*,31,x,88*,-31,5,27,
COc1ccc(OCc2cccc(C(=O)Nn3cc([N+](=O)[O-])cn3)c2)cc1,4,62*,2,37,28,-10,84*,-47,
CCc1ccc(/C=C2\SC(=S)N(CCCC(=O)Nc3ccccn3)C2=O)cc1,-3,96*,3,7,63*,-2,x,x,Mdm2 MdmX conf=95*
COc1ccc(/C=C2/SC(=S)N(CCCC(=O)Nc3ccc(O)cc3)C2=O)cc1,0,31,-17,4,5,2,x,x,Mdm2 MdmX conf=102*
CC1CC(C)C(=NNC(N)=O)C(C(O)CC2CCC(=O)NC2=O)C1 (configuration not stated),4,49*,54*,x,3,-6,19,41,
COc1ccc(OC)c(NC(=O)CN(C)S(=O)(=O)c2ccc(Cl)cc2)c1,-1,17,11,31,-4,3,x,x,
SMILES,hiPSC survival,HIF-2a inh,CF NFkB block,PPC-1+TRAIL kill,TRAIL sens C8,KKLEB tox,HIF-2a inh conf,HIF-1a cs,others
O=C1C=CC(=C(c2ccc(O)cc2)c2ccc(O)cc2)C=C1,-4,85*,32,x,27,5,81*,107*,
CCC(=O)Nc1cccc(-c2cnc3ccccc3n2)c1,0,-230,-2,2,-7,0,x,x,
Cc1ccc(C(=O)Nc2ccccc2C(=O)NC(Cc2ccccc2)C(=O)O)cc1 (configuration not stated),2,-36,-7,16,11,-7,x,x,
O=C(Nc1nc2ccccc2[nH]1)c1cc(F)cc(F)c1,-1,-263,-20,x,41,6,x,x,
C=CCSc1nc2ccccc2n1C(=O)/C=C/c1cc(OC)c(OC)c(OC)c1,-3,83*,91*,7,23,-14,88*,106*,
COC(=O)CCn1nnc(-c2ccc(C(C)C)cc2)n1,-1,91*,-6,19,8,10,96*,75*,
COc1cc(/C=C/C(=O)c2ccc3c(c2)OCO3)cc(OC)c1OC,-2,44*,35,x,8,-10,36,103*,
COCCNC(=O)C1(C)CCCN(C(=O)c2ccccc2OC)C1 (configuration not stated),2,13,-35,x,10,4,x,x,
COC(C(=O)Nc1ccnn1C1CCN(C(=O)c2ccc(C)cc2)CC1)c1ccccc1 (configuration not stated),0,-10,4,x,-18,12,x,x,
CCC1CCC2(CC1)NNC(=S)NN2,-1,55*,22,27,-16,11,69*,87*,
CNc1ccc(Br)cc(C(=O)/C=C/c2cc(OC)ccc2OC)c1=O,-3,43*,10,40,-12,-12,95*,88*,
